56 molecules from PubChem BioAssay AID492953 (The Scripps Research Institute Molecular Screening Center, 2010) can be followed below.

The inhibition is the change of the read-out against control, counted positive when it falls.

The whole screen tested about 340,000 compounds, of which about 4,200 (1.2%) were called active.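 The calls were made as follows: active = inhibition above the mean of all tested compounds plus 3 SD (cut at about 24% in these data); inactive = the rest.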 This excerpt belongs to a sample that is enriched for actives.

Sequence of Platelet-activating factor acetylhydrolase IB subunit alpha2 (Homo sapiens) (P68402 whole entry, looked up): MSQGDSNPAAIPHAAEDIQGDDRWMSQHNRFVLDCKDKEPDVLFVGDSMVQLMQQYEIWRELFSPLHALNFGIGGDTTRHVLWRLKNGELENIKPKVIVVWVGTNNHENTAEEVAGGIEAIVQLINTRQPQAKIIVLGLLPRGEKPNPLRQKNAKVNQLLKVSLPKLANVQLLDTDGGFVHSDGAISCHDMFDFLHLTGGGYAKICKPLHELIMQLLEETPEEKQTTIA

The experiment has as its target Platelet-activating factor acetylhydrolase IB subunit alpha2 (Homo sapiens) (UniProt P68402). Kind of experiment: inhibition of PAF acetylhydrolase 1b subunit 2 – biochemical, fluorescence polarization, human, primary screen (AID 492953).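 Also: 0% = enzyme with DMSO and 100% = wells lacking PAFAH1B2.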 As to conditions: recombinant PAFAH1B2, FP-rhodamine activity probe, at 3.39 µM, hits give high values. On the technique in general: Polarisation of emitted light reports the rotation of a fluorescent probe.
For the molecule `CC(/C=C/c1ccccc1)=N\NC(=O)C1CC1(C)c1ccccc1` (stereo unspecified), the inhibition is 6% (inactive).
As to `O=c1cc(-c2ccccc2)nc(N2CCCCC2)[nH]1`, the inhibition is -3.66% (inactive).
With `COc1ccc(C(=O)NNS(=O)(=O)c2ccc(C)cc2)cc1`, the inhibition was 6.56% (inactive).
As for `Oc1cc2c(cc1O)CN(C(=S)NCCc1ccc(Cl)cc1)CCC2`, the inhibition is 63.6% (active).
For `CC(=O)Nc1ccc(S(=O)(=O)NC2(C(F)(F)F)C(=O)NC(C)=C2C#N)cc1` (stereo unspecified), the inhibition was 0.09% (inactive).
Turning to `Nc1ccc2c(c1)C(=Cc1cccnc1)c1ccccc1-2`, the inhibition is 6.17% (inactive).
For `O=[N+]([O-])c1ccc(NCCCO)c(C(F)(F)F)c1`, the inhibition was 6.89% (inactive).
Take `CC(=O)COc1ccc2c(-c3ccccc3)cc(=O)oc2c1`: the inhibition is -1.64% (inactive).
Then `CCOC(=O)c1c(C)[nH]c2c1-c1ccccc1C(=O)C2=O`, with 46.4% (active).
As for `COc1ccccc1N1CCN(S(=O)(=O)c2ccc(Cl)cc2)CC1`, the inhibition is 31.7% (active).
In the case of `O=C(NCCc1c[nH]c2ccc(Cl)cc12)c1ccc([N+](=O)[O-])cc1`, the inhibition is 3.76% (inactive).
Turning to `COc1ccc(C)cc1NC(=S)Nc1ccccc1SC`, the inhibition was 9.46% (inactive).
With `COc1ccc(S(=O)(=O)N2CCOC2CNC(=O)C(=O)NCc2ccncc2)cc1C` (stereo unspecified), the inhibition is 1.87% (inactive).
`CCc1cccc(CC)c1NC(=O)COc1ccccc1C(=O)c1cc(C#N)c(=O)n(C2CCCCC2)c1`: the inhibition is 2.15% (inactive).
With `Cc1ccc(NC(=O)CCCNC(=O)c2ccc(Cl)cc2)cc1S(=O)(=O)N1CCOCC1`, the inhibition was 2.83% (inactive).
With `COc1cc(C(=O)NCC(=O)NCCSc2ccc(Br)cc2)cc(OC)c1OC`, the inhibition is 18.7% (inactive).
As for `CCc1nnc(NC(=O)c2cccc(S(=O)(=O)N(C)c3ccc(OC)cc3)c2)s1`, the inhibition is 10.2% (inactive).
Then `CN1CCN(C(=O)CCc2ncc(C(F)(F)F)cc2Cl)CC1`, with -0.83% (inactive); and `O=C(NCCc1ccc(Cl)cc1Cl)c1cc([N+](=O)[O-])c[nH]c1=O`, with 57% (active); and `CC1CCN(C(=S)c2cccc([N+](=O)[O-])c2)CC1`, with 19.4% (inactive).
Turning to `Cc1ccc(S(=O)(=O)N2CCC(N3CCCCCC3)CC2)cc1`, the inhibition was 5.12% (inactive).
For the molecule `CCc1ccc(NC(=O)CN2C(=O)CSC2=O)cc1`, the inhibition is 4.64% (inactive).
`CCOC(=O)c1cccc(NC(=O)CCn2nnc3ccccc32)c1`: the inhibition was 1.37% (inactive).
Then `CCOc1ccc(/C(O)=C2/C(=O)C(=O)N(Cc3cccnc3)C2c2ccc(N(C)C)cc2)c(C)c1` (stereo unspecified), with -1.88% (inactive); and `CCOC(=O)C1Sc2[nH]c(=O)sc2C(c2ccc(Cl)cc2)C1C(=O)OCC` (stereo unspecified), with 27% (active).
On to `O=C(NC1CCC(O)CC1)c1ccc(S(=O)(=O)NCc2ccco2)cc1` (stereo unspecified), for which the inhibition was 4.89% (inactive).
In the case of `Cc1cccc(NS(=O)(=O)c2ccc(C)c(C(=O)NCC(c3ccccc3)N(C)C)c2)c1` (stereo unspecified), the inhibition is 6.63% (inactive).
For `CC1=NN(/C(=N\c2nnc(C)s2)Nc2ccccc2)[C@H](c2ccc(C)cc2)S1`, the inhibition is 6.77% (inactive).
For `Cc1ccc(S(=O)(=O)NCCC(c2ccccc2)c2ccccc2)cc1C(=O)O`, the inhibition was 29% (active).
For `COc1ccc(CC(NC(C)=O)C(=O)NC2CCN(C(=O)Nc3ccc(C#N)cc3)CC2)cc1OC` (stereo unspecified), the inhibition was 2.86% (inactive).
`O=C(NC1=CC(=O)c2ccccc2C1=O)c1ccccc1`: the inhibition was 17% (inactive).
Regarding `O=C(O)c1cc(S(=O)(=O)N2CCCCCC2)c(Cl)cc1Cl`, the inhibition was 24.3% (active).
Turning to `O=C(CN1CCSCC1)N/N=C/c1ccc(F)cc1`, the inhibition was -6.64% (inactive).
With `CCCNC(=O)CN(Cc1ccccc1F)S(=O)(=O)c1ccc(C)cc1`, the inhibition was 4.33% (inactive).
Then `Cn1cccc1C(=O)NNC(=O)COc1ccc(Br)cc1`, with 6.31% (inactive).
Regarding `CN(CC(=O)Nc1ccc(Cl)cc1)C(=O)CNC(=O)c1ccc2ccccc2c1`, the inhibition was 29% (active).
On to `C/C(Cn1nnc2ccccc21)=N\OC(=O)c1cc(F)c(F)cc1Cl`, for which the inhibition was 25.1% (active).
Regarding `O=C(CN1C(=O)CSC1=O)N1CCCC(Nc2ccc(F)cc2)C1` (stereo unspecified), the inhibition is -1.15% (inactive).
Turning to `CN1C(C)(C)CC(NC(=O)CCC(=O)NC2CC(C)(C)N(C)C(C)(C)C2)CC1(C)C`, the inhibition was 2.28% (inactive).
Take `Fc1ccc(/C=N/Nc2nc(-c3cccnc3)nc3ccccc23)cc1`: the inhibition was 25.3% (active).
For the molecule `CN(CC(=O)Nc1ccc(Cl)cc1)C(=O)c1ccc(COc2ccccc2)cc1`, the inhibition is 7.71% (inactive).
As for `Cc1nn(-c2ncccn2)c2c1C(=O)CC(C)(C)C2Br` (stereo unspecified), the inhibition is 3.5% (inactive).
For the molecule `C=CC(=O)Nc1ccc(Nc2ccnc(Nc3ccc(N4CCN(C)CC4)cc3)n2)cc1`, the inhibition is 1.32% (inactive).
With `CCn1c(SCC(=O)Nc2nc(C)cs2)nnc1C(C)NC(=O)c1ccccc1` (stereo unspecified), the inhibition is 8.33% (inactive).
For the molecule `CCOC(=O)CN/C=C(\C#N)c1ccc(F)cc1`, the inhibition was -0.66% (inactive).
Regarding `O=C(Nc1ccc2ccccc2c1[N+](=O)[O-])c1ccccc1`, the inhibition was 5.08% (inactive).
Consider `COC(=O)C1=C(N)Oc2c(oc(CO)cc2=O)C1c1c(F)cccc1Cl` (stereo unspecified), for which the inhibition is 0.05% (inactive).
With `O=C(Oc1ccc2c(c1)CCC2)N1CCOCC1`, the inhibition was 2.56% (inactive).
Consider `CC(=O)NC1=NC(=O)CS1`, for which the inhibition is -3.07% (inactive).
For `Cc1nn(-c2ccc(F)cc2)c(Cl)c1/C=C(/CCC(=O)O)c1nc2ccccc2s1`, the inhibition is 4.71% (inactive).
Regarding `Cc1ccc(CN(C)Cc2cc(=O)oc3cc(C)c(Cl)cc23)cc1`, the inhibition was 28.5% (active).
With `CC(C)Cn1cnc2c(SCc3ccc(Cl)cc3)nc(N)nc21` the figure was 7.46% (inactive).
`O=C1Nc2cc(Cl)c(Cl)cc2N(O)N1c1cc(Cl)cc(Cl)c1`: the inhibition is 6.99% (inactive).
Take `Cc1ccc(O)c(CNc2nc3ccccc3[nH]2)c1`: the inhibition was 0.09% (inactive).
For the molecule `O=C(CNC(=O)c1ccc(-c2ccccc2)cc1)OCc1ccc(Cl)cc1`, the inhibition was 1.38% (inactive).
In the case of `Cc1ccc(S(=O)(=O)N2CCC(C(=O)N[C@@H](C)C(=O)NCc3ccco3)CC2)cc1`, the inhibition was 4.6% (inactive).
